Drawing on ChEMBL document CHEMBL1961873, “Compounds: GSK PKIS; Assays: Nanosyn kinase panel” (2012), this text covers inhibition for 34 compounds.

The target in one assay is Serine/threonine-protein kinase Nek6 (Homo sapiens) (UniProt Q9HC98). As to conditions: at 1 µM.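 Also: values are mean inhibition of NEK6 from the GSK PKIS screen.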
Serine/threonine-protein kinase Nek6 (Homo sapiens), sequence (Q9HC98 whole entry): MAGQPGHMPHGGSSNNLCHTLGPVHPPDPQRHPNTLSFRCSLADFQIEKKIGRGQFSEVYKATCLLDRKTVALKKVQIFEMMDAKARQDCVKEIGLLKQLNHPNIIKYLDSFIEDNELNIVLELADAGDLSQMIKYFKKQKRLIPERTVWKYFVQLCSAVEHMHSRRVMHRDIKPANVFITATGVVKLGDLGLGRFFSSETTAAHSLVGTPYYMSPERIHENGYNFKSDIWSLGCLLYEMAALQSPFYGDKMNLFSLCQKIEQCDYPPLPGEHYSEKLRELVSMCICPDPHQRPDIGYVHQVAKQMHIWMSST
`C/C(Nc1ccc(S(N)(=O)=O)cc1)=C1/C(=O)Nc2ccccc21`: the inhibition (as a rule, the change of the read-out against control, counted positive when it falls) is -0.83%. For the compound `NC(=O)Cc1ccccc1Oc1nccc(-c2c(-c3ccc(F)cc3)ncn2C2CCNCC2)n1`, the inhibition was found to be 1.26%. Same read-out and setting: with `Fc1ccc(-c2ncn(CCCN3CCOCC3)c2-c2ccncc2)cc1` the figure was -0.51%; with `c1ccc(Oc2ccc(Nc3ncc(-c4ccccc4)o3)cc2)cc1`, 0.96%; with `COc1ccc2cc(-c3c(-c4ccncc4)nc(-c4ccc(S(C)(=O)=O)cc4C)n3C)ccc2c1`, 4.51%. On the same count and under the same terms, as for `O=C(NCC1CC1)c1ccc(-c2cccc(C(=O)NC3CC3)c2)cc1`, the figure is 1.92%; as for `O=C(Nc1ccc(Oc2ccc3[nH]c(NC(=O)c4ccccc4)nc3c2)cc1)Nc1cc(C(F)(F)F)ccc1F`, 1.7%. On the same count and under the same terms, with `COc1cc2ncn(-c3cc(OCCc4ccccc4)c(C(N)=O)s3)c2cc1OC` the figure was 1.69%. Take `C[C@@H](Oc1cc(-n2cnc3ccc(OCC4CCN(C)CC4)cc32)sc1C(N)=O)c1ccccc1Cl`: the inhibition was found to be 0.47%. Take `CS(=O)(=O)CCNCc1cc(-c2cc3c(Nc4ccc(OCc5cccc(F)c5)c(Cl)c4)ncnc3s2)cs1`: the inhibition turned out to be 3.03%. Still for that read-out and setting: with `CCc1nccc2c1nc(-c1nonc1N)n2CC` the figure was 0.82%. Still for that read-out and setting: as for `COc1cccc(/C=N/Nc2ncnc3c2cnn3-c2cccc(OC)c2)c1`, the figure is 2.21%. The same measure, in the same setting: as for `COc1ccc2cc(-c3c(-c4ccncc4)nc(-c4ccc([S+](C)[O-])cc4C)n3C)ccc2c1` (stereo unspecified), the figure is 1.1%; as for `O=C(Nc1n[nH]c2nc(-c3ccco3)ccc12)C1CC1`, -0.99%; as for `Cc1ccc(C(=O)NC(C)C)cc1-c1ccc(C(=O)NCC2CC2)cc1`, -3.72%. Turning to `FC(F)(F)c1cccc(Nc2nccc(-c3cnn4nc(-c5ccccc5)ccc34)n2)c1`, the inhibition was -0.37%. On the same count and under the same terms, as for `O=C(Nc1n[nH]c2cc(-c3cc(F)ccc3F)ccc12)C1CC1`, the figure is -0.92%. Same read-out and setting: as for `CN(c1ccc(NC(=O)Nc2c(Cl)cccc2Cl)cc1)c1ccnc(Nc2cccc(CS(C)(=O)=O)c2)n1`, the figure is 1.86%; as for `COc1cc2ncn(-c3cc(OCc4ccccc4C(F)(F)F)c(C(C)=O)s3)c2cc1OC`, 3.34%. With `COc1cc(Nc2ncc3c(C)nc(-c4cccc(Oc5ccccc5)c4)n3n2)cc(OC)c1OC`, the inhibition is -0.99%. On the same count and under the same terms, as for `CNC(=O)c1cncc(/C=C/c2c(C)cccc2C)c1`, the figure is 0.01%; as for `NCc1ccc(-n2c(-c3nonc3N)nc3cnccc32)cc1`, 3.42%; as for `O=C1Nc2ccc(I)cc2C1=Cc1cc(Br)c(O)c(Br)c1`, 3.89%.

For `NS(=O)(=O)c1ccc(Nc2cc(-c3ccc(O)c(F)c3)n[nH]2)cc1`, the inhibition is -2.21%. On the same count and under the same terms, as for `CN(C)c1ccc2c(c1)/C(=C/Nc1ccc(S(N)(=O)=O)cc1)C(=O)N2`, the figure is 2.13%; as for `Fc1ccc(-c2ncn(C3CCNCC3)c2-c2ccnc(Oc3ccc(F)c(F)c3)n2)cc1`, 2.1%. Still for that read-out and setting: with `N#Cc1ccc(Oc2nccc(-c3c(-c4ccc(F)cc4)ncn3C3CCNCC3)n2)cc1` the figure was 3.68%; with `COc1cc(C)c(N(C)C(=O)CN(C)C)cc1Nc1nc(Nc2cccc(F)c2C(N)=O)c2cc[nH]c2n1`, -1.46%. Still for that read-out and setting: with `COc1cc2ncn(-c3cc(OCc4cccs4)c(C(N)=O)s3)c2cc1OC` the figure was 6.02%.

Turning to `CCc1cccc(CC)c1/C=C/c1cncc(C(=O)NC)c1`, the inhibition amounted to 0.68%.

As to `COc1ccc(C2=C(N3CCc4ccccc43)C(=O)NC2=O)cc1`, the inhibition came to 1.65%. With `Fc1ccc(-c2c(-c3ccncc3)nc3n2CCS3)cc1`, the inhibition was determined as 0.48%. The same measure, in the same setting: with `CCS(=O)(=O)c1ccc(OC)c(Nc2ncc(-c3ccccc3Cl)o2)c1` the figure was -2.46%; with `CN(C)CCOc1ccc(-c2cc(-c3ccc4c(c3)CCC4=NO)c(-c3ccncc3)o2)cc1`, -0.66%.

For another assay, the target named is Serine/threonine-protein kinase Nek7 (Homo sapiens) (UniProt Q8TDX7). As to conditions: at 0.1 µM.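 Also: figures are averaged percent inhibition of NEK7 kinase.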
Serine/threonine-protein kinase Nek7 (Homo sapiens), sequence (Q8TDX7 whole entry, looked up): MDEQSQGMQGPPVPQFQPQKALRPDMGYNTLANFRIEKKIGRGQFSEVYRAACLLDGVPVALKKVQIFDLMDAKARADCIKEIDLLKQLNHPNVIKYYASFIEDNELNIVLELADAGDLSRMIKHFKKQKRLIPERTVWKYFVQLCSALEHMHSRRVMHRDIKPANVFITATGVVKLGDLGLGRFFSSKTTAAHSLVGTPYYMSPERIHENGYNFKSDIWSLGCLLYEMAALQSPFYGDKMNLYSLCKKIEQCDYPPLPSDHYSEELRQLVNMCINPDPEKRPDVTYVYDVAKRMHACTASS
`NC(=O)Cc1ccccc1Oc1nccc(-c2c(-c3ccc(F)cc3)ncn2C2CCNCC2)n1`: the inhibition turned out to be 3.21%. For `Fc1ccc(-c2ncn(CCCN3CCOCC3)c2-c2ccncc2)cc1`, the inhibition turned out to be 2.31%. `COc1ccc2cc(-c3c(-c4ccncc4)nc(-c4ccc(S(C)(=O)=O)cc4C)n3C)ccc2c1`: the inhibition came to 5.77%.

As for `O=C(NCC1CC1)c1ccc(-c2cccc(C(=O)NC3CC3)c2)cc1`, the inhibition came to 3.35%. With `O=C(Nc1ccc(Oc2ccc3[nH]c(NC(=O)c4ccccc4)nc3c2)cc1)Nc1cc(C(F)(F)F)ccc1F`, the inhibition amounted to 4.29%. Same read-out and setting: as for `COc1cc2ncn(-c3cc(OCCc4ccccc4)c(C(N)=O)s3)c2cc1OC`, the figure is 3.01%; as for `C[C@@H](Oc1cc(-n2cnc3ccc(OCC4CCN(C)CC4)cc32)sc1C(N)=O)c1ccccc1Cl`, 4.32%; as for `CS(=O)(=O)CCNCc1cc(-c2cc3c(Nc4ccc(OCc5cccc(F)c5)c(Cl)c4)ncnc3s2)cs1`, 4.02%. On the same count and under the same terms, as for `CCc1nccc2c1nc(-c1nonc1N)n2CC`, the figure is 2.57%; as for `COc1cccc(/C=N/Nc2ncnc3c2cnn3-c2cccc(OC)c2)c1`, 3.9%. Still for that read-out and setting: with `COc1ccc2cc(-c3c(-c4ccncc4)nc(-c4ccc([S+](C)[O-])cc4C)n3C)ccc2c1` (stereo unspecified) the figure was 2.37%; with `O=C(Nc1n[nH]c2nc(-c3ccco3)ccc12)C1CC1`, 2.23%. As for `Cc1ccc(C(=O)NC(C)C)cc1-c1ccc(C(=O)NCC2CC2)cc1`, the inhibition is -6.3%. Still for that read-out and setting: with `FC(F)(F)c1cccc(Nc2nccc(-c3cnn4nc(-c5ccccc5)ccc34)n2)c1` the figure was 2.4%; with `O=C(Nc1n[nH]c2cc(-c3cc(F)ccc3F)ccc12)C1CC1`, 6.28%; with `CN(c1ccc(NC(=O)Nc2c(Cl)cccc2Cl)cc1)c1ccnc(Nc2cccc(CS(C)(=O)=O)c2)n1`, 1.01%. The same measure, in the same setting: as for `COc1cc2ncn(-c3cc(OCc4ccccc4C(F)(F)F)c(C(C)=O)s3)c2cc1OC`, the figure is 1.7%; as for `COc1cc(Nc2ncc3c(C)nc(-c4cccc(Oc5ccccc5)c4)n3n2)cc(OC)c1OC`, 4.1%; as for `CNC(=O)c1cncc(/C=C/c2c(C)cccc2C)c1`, -1.37%. In the case of `NCc1ccc(-n2c(-c3nonc3N)nc3cnccc32)cc1`, the inhibition was 7.27%. Take `O=C1Nc2ccc(I)cc2C1=Cc1cc(Br)c(O)c(Br)c1`: the inhibition was 4.66%. Same read-out and setting: with `NS(=O)(=O)c1ccc(Nc2cc(-c3ccc(O)c(F)c3)n[nH]2)cc1` the figure was -0.59%; with `CN(C)c1ccc2c(c1)/C(=C/Nc1ccc(S(N)(=O)=O)cc1)C(=O)N2`, 5.09%; with `Fc1ccc(-c2ncn(C3CCNCC3)c2-c2ccnc(Oc3ccc(F)c(F)c3)n2)cc1`, 3.19%. The same measure, in the same setting: with `N#Cc1ccc(Oc2nccc(-c3c(-c4ccc(F)cc4)ncn3C3CCNCC3)n2)cc1` the figure was 3.62%. The same measure, in the same setting: as for `COc1cc(C)c(N(C)C(=O)CN(C)C)cc1Nc1nc(Nc2cccc(F)c2C(N)=O)c2cc[nH]c2n1`, the figure is 3.13%; as for `COc1cc2ncn(-c3cc(OCc4cccs4)c(C(N)=O)s3)c2cc1OC`, 1.64%; as for `CCc1cccc(CC)c1/C=C/c1cncc(C(=O)NC)c1`, 2.82%. Consider `COc1ccc(C2=C(N3CCc4ccccc43)C(=O)NC2=O)cc1`, for which the inhibition was determined as 3.11%.

Take `Fc1ccc(-c2c(-c3ccncc3)nc3n2CCS3)cc1`: the inhibition amounted to 3.63%. Same read-out and setting: as for `CCS(=O)(=O)c1ccc(OC)c(Nc2ncc(-c3ccccc3Cl)o2)c1`, the figure is -0.08%; as for `CN(C)CCOc1ccc(-c2cc(-c3ccc4c(c3)CCC4=NO)c(-c3ccncc3)o2)cc1`, -2.05%.
